# Measured values: article PMC7862700, “An all-to-all approach to the identification of sequence-specific readers for epigenetic DNA modifications on cytosine”
# Columns and labels:
# Assay in all cases: DAPPL (digital affinity profiling via proximity ligation, sequencing); 10 mM Tris-HCl pH 7.5, 50 mM NaCl, 1 mM DTT, 4% glycerol, room temperature, 30 min; GST-TFs on glutathione beads, 16-mer random dsDNA library, 0.1% formaldehyde crosslink after washing; high values mean tight binding
# FLI1 = molecular target: T1, FLI1 (Homo sapiens, UniProt Q01543 1-452); details: protein: recombinant; tags: N-terminal GST; dsDNA, one strand shown
# T1 sequence: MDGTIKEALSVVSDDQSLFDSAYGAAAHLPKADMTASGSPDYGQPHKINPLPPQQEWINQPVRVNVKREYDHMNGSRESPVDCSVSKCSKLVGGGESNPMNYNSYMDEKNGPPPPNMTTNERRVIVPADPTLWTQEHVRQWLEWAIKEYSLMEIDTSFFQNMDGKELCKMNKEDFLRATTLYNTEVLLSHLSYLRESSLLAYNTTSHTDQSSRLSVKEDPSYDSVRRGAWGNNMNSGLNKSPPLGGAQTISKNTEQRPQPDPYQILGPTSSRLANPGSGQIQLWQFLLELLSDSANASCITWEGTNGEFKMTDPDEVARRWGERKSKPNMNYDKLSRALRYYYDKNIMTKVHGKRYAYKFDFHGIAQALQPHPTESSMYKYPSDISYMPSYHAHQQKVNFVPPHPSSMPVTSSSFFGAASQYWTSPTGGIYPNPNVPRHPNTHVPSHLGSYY
# Procedure, shortened: (§1)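 The binding signal reported is, for every hexamer, its read frequency for a factor over its read frequency for the tag-only sample. Reads came from pools of yeast-expressed, GST-fused human transcription factors on glutathione beads, barcoded with DNA and mixed with that sample, which were incubated with 200 nmole of a random double-stranded 16-mer DNA library in Tris/NaCl/DTT/glycerol buffer at room temperature for 30 min. After washing, the pools were crosslinked with 0.1% formaldehyde, proximity-ligated with BsaI/T4 ligase for 1 h at 37 °C, PCR-amplified and sequenced on an Illumina NextSeq500.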
# ELK1 = molecular target: T2, ELK1 (Homo sapiens, UniProt P19419 1-428); details: protein: recombinant; tags: N-terminal GST; dsDNA, one strand shown
# T2 sequence: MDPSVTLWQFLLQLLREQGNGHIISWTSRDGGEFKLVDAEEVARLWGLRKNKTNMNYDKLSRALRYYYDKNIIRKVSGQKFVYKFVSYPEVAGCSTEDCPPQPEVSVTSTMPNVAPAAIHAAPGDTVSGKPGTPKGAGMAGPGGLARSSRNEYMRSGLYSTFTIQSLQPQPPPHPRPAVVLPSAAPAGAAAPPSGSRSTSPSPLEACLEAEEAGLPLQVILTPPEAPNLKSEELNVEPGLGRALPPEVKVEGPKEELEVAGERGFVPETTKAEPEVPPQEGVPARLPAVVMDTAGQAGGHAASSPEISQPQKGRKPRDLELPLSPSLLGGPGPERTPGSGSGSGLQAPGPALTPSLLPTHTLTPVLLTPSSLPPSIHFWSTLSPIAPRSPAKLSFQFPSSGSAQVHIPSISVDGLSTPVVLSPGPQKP
# Procedure, shortened: as §1
# GABPA = molecular target: T3, GABPA (Homo sapiens, UniProt Q06546 1-454); details: protein: recombinant; tags: N-terminal GST; dsDNA, one strand shown
# T3 sequence: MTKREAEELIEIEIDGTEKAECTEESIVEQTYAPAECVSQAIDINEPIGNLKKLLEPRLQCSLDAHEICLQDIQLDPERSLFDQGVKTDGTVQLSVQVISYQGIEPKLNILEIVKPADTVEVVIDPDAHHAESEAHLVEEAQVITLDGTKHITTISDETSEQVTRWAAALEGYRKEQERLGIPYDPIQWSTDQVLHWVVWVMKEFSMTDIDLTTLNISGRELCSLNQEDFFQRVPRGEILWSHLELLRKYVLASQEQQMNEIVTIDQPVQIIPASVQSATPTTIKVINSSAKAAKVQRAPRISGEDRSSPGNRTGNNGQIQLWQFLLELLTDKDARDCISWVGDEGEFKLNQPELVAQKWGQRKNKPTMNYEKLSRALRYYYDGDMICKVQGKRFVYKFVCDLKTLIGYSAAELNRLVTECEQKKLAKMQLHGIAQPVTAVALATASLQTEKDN
# Procedure, shortened: as §1
# ERG = molecular target: T4, ERG (Homo sapiens, UniProt P11308 1-479); details: protein: recombinant; tags: N-terminal GST; dsDNA, one strand shown
# T4 sequence: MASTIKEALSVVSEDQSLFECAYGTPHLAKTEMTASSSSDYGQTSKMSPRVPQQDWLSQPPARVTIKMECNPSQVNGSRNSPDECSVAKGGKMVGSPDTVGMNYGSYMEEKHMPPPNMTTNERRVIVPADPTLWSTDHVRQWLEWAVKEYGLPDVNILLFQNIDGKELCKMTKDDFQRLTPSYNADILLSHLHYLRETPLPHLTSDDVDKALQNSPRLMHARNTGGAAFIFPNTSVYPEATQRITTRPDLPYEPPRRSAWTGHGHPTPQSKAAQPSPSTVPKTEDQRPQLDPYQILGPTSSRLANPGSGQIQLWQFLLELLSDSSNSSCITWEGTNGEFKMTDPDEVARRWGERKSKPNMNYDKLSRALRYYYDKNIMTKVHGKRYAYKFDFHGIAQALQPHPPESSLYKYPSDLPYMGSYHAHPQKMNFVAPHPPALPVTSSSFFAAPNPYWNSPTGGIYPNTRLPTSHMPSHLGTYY
# Procedure, shortened: as §1
# ELF1 = ELF1 (Homo sapiens, UniProt P32519 1-619); details: protein: recombinant; tags: N-terminal GST; dsDNA, one strand shown
# Procedure, shortened: as §1
# EHF = molecular target: T5, EHF (Homo sapiens, UniProt Q9NZC4 1-300); details: protein: recombinant; tags: N-terminal GST; dsDNA, one strand shown
# T5 sequence: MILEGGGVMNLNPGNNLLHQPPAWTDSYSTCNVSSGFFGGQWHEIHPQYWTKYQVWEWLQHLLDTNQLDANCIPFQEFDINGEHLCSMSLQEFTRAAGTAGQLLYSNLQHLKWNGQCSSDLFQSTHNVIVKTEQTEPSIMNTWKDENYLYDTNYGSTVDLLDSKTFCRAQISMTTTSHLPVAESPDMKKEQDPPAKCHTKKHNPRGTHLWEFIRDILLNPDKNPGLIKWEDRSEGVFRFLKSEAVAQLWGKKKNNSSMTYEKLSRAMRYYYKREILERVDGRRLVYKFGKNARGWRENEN
# Procedure, shortened: as §1
# SPI1 = SPI1 (Homo sapiens, UniProt P17947 1-270); details: protein: recombinant; tags: N-terminal GST; dsDNA, one strand shown
# Procedure, shortened: as §1
# SPIB = SPIB (Homo sapiens, UniProt Q01892 1-262); details: protein: recombinant; tags: N-terminal GST; dsDNA, one strand shown
# Procedure, shortened: as §1
# ELK3 = molecular target: T6, ELK3 (Homo sapiens, UniProt P41970 1-407); details: protein: recombinant; tags: N-terminal GST; dsDNA, one strand shown
# T6 sequence: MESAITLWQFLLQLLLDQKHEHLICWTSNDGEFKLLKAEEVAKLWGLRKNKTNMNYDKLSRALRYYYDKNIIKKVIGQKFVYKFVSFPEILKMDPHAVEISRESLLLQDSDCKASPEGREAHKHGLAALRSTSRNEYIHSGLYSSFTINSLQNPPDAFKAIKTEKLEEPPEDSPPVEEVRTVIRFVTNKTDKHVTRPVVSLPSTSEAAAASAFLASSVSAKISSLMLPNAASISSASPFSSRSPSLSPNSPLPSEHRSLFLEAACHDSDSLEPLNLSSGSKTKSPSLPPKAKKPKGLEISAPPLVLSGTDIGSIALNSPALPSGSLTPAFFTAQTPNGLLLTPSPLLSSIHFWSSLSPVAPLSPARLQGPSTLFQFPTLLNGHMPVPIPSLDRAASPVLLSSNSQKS
# Procedure, shortened: as §1
# FEV = molecular target: T7, FEV (Homo sapiens, UniProt Q99581 1-238); details: protein: recombinant; tags: N-terminal GST; dsDNA, one strand shown
# T7 sequence: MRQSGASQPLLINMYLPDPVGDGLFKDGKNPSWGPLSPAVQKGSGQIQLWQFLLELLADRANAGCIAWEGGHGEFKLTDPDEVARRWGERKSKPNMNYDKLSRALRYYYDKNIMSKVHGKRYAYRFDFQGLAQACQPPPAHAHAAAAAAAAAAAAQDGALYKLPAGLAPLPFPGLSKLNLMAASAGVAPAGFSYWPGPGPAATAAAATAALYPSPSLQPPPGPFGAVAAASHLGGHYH
# Procedure, shortened: as §1
# ETV5 = ETV5 (Homo sapiens, UniProt P41161 1-510); details: protein: recombinant; tags: N-terminal GST; dsDNA, one strand shown
# Procedure, shortened: as §1
# HSF1 = HSF1 (Homo sapiens, UniProt Q00613 1-529); details: protein: recombinant; tags: N-terminal GST; chain copies: 3; dsDNA, one strand shown
# Procedure, shortened: as §1
# SPIC = molecular target: T8, SPIC (Homo sapiens, UniProt Q8N5J4 1-248); details: protein: recombinant; tags: N-terminal GST; dsDNA, one strand shown
# T8 sequence: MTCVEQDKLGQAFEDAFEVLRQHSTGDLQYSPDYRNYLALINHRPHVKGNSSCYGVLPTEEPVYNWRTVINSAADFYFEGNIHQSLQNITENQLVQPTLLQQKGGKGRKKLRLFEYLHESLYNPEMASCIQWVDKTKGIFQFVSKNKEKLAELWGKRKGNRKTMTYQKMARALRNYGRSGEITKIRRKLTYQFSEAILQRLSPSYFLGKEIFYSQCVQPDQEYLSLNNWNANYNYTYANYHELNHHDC
# Procedure, shortened: as §1
# ELF4 = ELF4 (Homo sapiens, UniProt Q99607 1-663); details: protein: recombinant; tags: N-terminal GST; dsDNA, one strand shown
# Procedure, shortened: as §1
# ELK4 = molecular target: T9, ELK4 (Homo sapiens, UniProt P28324-2 1-405); details: protein: recombinant; tags: N-terminal GST; dsDNA, one strand shown
# T9 sequence: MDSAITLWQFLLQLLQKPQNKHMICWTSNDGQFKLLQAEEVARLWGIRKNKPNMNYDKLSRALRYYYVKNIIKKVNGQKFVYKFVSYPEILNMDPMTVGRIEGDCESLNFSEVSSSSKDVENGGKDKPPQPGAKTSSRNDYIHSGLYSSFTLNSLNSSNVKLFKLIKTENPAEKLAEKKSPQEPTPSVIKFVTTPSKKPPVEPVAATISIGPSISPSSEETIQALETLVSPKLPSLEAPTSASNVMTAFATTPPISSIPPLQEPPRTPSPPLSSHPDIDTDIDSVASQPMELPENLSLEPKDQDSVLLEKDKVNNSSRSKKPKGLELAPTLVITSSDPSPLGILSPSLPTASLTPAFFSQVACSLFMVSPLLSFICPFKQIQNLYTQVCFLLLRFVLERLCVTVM
# Procedure, shortened: as §1
# ETV2 = molecular target: T10, ETV2 (Homo sapiens, UniProt O00321 1-342); details: protein: recombinant; tags: N-terminal GST; dsDNA, one strand shown
# T10 sequence: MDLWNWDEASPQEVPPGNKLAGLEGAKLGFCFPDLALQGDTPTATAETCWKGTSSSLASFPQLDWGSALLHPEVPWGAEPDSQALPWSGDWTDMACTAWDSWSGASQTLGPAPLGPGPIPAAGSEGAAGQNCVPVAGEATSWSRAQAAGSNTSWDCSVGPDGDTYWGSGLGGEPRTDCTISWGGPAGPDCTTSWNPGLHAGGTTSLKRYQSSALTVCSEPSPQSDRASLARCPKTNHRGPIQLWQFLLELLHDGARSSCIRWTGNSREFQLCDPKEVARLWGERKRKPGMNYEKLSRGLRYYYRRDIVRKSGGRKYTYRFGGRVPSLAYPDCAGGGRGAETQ
# Procedure, shortened: as §1
# ELF3 = molecular target: T11, ELF3 (Homo sapiens, UniProt P78545 1-371); details: protein: recombinant; tags: N-terminal GST; dsDNA, one strand shown
# T11 sequence: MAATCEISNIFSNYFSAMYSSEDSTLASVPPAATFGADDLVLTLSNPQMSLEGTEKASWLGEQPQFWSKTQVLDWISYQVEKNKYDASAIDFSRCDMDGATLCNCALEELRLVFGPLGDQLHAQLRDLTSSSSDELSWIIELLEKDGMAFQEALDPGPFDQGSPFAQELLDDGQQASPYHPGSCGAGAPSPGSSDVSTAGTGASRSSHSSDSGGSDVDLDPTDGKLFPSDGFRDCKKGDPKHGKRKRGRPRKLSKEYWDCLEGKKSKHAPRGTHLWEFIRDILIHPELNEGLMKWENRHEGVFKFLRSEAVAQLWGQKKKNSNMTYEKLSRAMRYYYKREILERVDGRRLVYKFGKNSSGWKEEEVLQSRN
# Procedure, shortened: as §1
# CRX = CRX (Homo sapiens, UniProt O43186 1-299); details: protein: recombinant; tags: N-terminal GST; dsDNA, one strand shown
# Procedure, shortened: as §1
# ETV1 = ETV1 (Homo sapiens, UniProt P50549 1-477); details: protein: recombinant; tags: N-terminal GST; dsDNA, one strand shown
# Procedure, shortened: as §1
# Sequence of ETV5 (P41161 whole entry): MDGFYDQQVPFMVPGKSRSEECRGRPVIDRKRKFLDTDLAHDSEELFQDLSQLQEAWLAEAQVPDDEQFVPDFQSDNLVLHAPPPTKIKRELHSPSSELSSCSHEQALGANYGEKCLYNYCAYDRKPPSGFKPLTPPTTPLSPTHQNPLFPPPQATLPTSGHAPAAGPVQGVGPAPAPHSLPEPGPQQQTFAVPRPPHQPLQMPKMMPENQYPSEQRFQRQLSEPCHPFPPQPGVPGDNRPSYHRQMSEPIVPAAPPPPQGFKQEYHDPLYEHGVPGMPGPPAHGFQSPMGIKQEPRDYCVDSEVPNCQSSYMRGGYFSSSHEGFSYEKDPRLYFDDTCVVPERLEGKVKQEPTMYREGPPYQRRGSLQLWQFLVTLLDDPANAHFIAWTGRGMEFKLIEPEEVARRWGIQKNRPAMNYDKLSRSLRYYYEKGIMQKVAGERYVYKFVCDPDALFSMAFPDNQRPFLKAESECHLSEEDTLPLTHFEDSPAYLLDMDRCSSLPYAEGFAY
# Sequence of SPIB (Q01892 whole entry): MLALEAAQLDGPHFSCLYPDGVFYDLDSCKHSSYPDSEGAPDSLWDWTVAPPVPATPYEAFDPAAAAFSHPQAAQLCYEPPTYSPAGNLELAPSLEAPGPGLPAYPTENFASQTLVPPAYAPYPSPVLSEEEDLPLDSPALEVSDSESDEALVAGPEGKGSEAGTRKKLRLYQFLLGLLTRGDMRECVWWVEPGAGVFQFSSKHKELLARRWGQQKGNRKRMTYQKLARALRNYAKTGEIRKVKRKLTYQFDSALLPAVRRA
# Sequence of CRX (O43186 whole entry): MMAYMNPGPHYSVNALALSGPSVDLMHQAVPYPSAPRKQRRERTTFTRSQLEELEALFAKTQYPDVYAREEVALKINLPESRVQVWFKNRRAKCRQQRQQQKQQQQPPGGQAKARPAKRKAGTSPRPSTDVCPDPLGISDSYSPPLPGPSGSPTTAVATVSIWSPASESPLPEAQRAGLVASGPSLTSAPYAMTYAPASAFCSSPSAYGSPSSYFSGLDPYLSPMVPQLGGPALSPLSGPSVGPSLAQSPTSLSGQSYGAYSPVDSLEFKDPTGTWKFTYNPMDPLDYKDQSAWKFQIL
# Sequence of ELF4 (Q99607 whole entry): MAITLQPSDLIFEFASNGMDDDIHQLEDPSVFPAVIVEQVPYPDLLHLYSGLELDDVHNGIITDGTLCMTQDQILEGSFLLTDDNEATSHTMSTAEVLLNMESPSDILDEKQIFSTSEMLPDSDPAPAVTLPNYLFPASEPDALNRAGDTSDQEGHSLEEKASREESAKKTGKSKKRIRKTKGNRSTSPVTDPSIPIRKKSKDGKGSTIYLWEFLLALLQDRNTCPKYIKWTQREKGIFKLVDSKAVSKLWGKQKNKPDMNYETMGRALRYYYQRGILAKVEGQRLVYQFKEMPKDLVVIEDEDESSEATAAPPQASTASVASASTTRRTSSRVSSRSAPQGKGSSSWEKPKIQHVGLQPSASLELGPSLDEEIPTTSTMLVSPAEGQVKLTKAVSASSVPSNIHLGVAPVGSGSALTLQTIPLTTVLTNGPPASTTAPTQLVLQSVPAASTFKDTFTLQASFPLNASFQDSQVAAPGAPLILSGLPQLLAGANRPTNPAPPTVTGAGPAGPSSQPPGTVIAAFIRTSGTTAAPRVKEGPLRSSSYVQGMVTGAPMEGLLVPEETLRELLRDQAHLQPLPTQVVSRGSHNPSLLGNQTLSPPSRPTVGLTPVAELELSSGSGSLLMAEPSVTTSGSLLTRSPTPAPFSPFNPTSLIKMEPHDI
# Sequence of HSF1 (Q00613 whole entry): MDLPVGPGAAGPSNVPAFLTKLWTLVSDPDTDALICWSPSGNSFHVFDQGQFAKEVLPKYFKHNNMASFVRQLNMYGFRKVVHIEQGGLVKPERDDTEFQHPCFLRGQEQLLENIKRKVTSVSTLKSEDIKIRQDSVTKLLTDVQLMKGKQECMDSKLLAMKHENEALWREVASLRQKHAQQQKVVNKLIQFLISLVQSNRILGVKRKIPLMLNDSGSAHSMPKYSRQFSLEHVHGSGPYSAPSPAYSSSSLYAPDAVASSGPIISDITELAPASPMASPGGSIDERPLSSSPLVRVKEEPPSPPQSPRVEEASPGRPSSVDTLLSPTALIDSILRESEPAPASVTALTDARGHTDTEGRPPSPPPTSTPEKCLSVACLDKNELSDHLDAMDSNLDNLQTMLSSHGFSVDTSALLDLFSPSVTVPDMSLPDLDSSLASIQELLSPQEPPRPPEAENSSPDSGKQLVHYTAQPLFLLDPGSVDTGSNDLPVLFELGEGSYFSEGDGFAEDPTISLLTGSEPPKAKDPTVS
# Sequence of ETV1 (P50549 whole entry): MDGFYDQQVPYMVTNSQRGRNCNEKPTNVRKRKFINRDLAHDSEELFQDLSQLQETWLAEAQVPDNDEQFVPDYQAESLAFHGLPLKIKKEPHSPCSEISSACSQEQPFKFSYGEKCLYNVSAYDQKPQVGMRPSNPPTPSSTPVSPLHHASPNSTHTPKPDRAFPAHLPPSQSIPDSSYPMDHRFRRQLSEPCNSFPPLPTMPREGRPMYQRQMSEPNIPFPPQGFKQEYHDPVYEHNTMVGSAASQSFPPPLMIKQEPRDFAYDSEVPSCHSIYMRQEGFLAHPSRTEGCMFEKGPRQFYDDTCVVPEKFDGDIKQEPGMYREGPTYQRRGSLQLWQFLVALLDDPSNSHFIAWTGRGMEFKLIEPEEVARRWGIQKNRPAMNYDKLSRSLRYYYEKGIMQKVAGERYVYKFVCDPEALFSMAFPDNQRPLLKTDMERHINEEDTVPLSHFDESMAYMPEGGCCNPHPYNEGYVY
# Sequence of ELF1 (P32519 whole entry): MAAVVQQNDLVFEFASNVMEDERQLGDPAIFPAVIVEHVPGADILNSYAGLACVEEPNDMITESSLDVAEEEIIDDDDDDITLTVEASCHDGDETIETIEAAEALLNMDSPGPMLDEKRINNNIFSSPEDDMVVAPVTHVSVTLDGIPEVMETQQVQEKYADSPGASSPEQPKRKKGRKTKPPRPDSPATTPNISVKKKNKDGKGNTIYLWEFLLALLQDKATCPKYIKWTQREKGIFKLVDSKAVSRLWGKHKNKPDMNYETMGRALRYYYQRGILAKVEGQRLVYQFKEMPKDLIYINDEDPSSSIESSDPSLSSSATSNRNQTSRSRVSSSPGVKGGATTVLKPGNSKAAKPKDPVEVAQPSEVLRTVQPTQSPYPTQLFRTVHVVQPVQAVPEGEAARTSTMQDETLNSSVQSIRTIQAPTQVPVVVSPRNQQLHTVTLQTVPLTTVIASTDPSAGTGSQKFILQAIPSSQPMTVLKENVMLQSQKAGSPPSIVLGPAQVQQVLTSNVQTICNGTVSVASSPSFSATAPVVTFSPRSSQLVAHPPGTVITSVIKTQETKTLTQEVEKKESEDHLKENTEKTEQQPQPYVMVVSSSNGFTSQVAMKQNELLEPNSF
sequence,measurement,setting,value
CCGACT,binding signal,FLI1,"1.43 fold enrichment (6-mer frequency, TF over GST control)"
same,binding signal,ELK1,"1.6 fold enrichment (6-mer frequency, TF over GST control)"
same,binding signal,GABPA,"1.48 fold enrichment (6-mer frequency, TF over GST control)"
same,binding signal,ERG,"1.52 fold enrichment (6-mer frequency, TF over GST control)"
same,binding signal,ELF1,"1.44 fold enrichment (6-mer frequency, TF over GST control)"
same,binding signal,EHF,"1.48 fold enrichment (6-mer frequency, TF over GST control)"
same,binding signal,SPI1,"1.4 fold enrichment (6-mer frequency, TF over GST control)"
same,binding signal,SPIB,"1.64 fold enrichment (6-mer frequency, TF over GST control)"
same,binding signal,ELK3,"1.58 fold enrichment (6-mer frequency, TF over GST control)"
same,binding signal,FEV,"1.52 fold enrichment (6-mer frequency, TF over GST control)"
same,binding signal,ETV5,"1.44 fold enrichment (6-mer frequency, TF over GST control)"
same,binding signal,HSF1,"1.29 fold enrichment (6-mer frequency, TF over GST control)"
same,binding signal,SPIC,"1.53 fold enrichment (6-mer frequency, TF over GST control)"
same,binding signal,ELF4,"1.52 fold enrichment (6-mer frequency, TF over GST control)"
same,binding signal,ELK4,"1.56 fold enrichment (6-mer frequency, TF over GST control)"
same,binding signal,ETV2,"1.46 fold enrichment (6-mer frequency, TF over GST control)"
same,binding signal,ELF3,"1.55 fold enrichment (6-mer frequency, TF over GST control)"
same,binding signal,CRX,"1.45 fold enrichment (6-mer frequency, TF over GST control)"
same,binding signal,ETV1,"1.6 fold enrichment (6-mer frequency, TF over GST control)"
